Source: publication PMC4336329 (PLoS ONE, 2015)
Among all 310,000 compounds or so, about 14,000 (4.5%) showed an effect of 50% or more. The effect is printed as a negative number. The entries come from a sample that favours strong results as a whole.

Target: human ether-à-go-go-related gene (hERG) potassium channel (human, UniProt Q12809)
Assay: primary screen, population patch clamp on CHO cells stably expressing hERG; higher = less effect of the substance
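Note: peak tail current of the secondary pulse compared with the same well before compound.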

Sequence of human ether-à-go-go-related gene (hERG) potassium channel (Q12809 whole entry, looked up): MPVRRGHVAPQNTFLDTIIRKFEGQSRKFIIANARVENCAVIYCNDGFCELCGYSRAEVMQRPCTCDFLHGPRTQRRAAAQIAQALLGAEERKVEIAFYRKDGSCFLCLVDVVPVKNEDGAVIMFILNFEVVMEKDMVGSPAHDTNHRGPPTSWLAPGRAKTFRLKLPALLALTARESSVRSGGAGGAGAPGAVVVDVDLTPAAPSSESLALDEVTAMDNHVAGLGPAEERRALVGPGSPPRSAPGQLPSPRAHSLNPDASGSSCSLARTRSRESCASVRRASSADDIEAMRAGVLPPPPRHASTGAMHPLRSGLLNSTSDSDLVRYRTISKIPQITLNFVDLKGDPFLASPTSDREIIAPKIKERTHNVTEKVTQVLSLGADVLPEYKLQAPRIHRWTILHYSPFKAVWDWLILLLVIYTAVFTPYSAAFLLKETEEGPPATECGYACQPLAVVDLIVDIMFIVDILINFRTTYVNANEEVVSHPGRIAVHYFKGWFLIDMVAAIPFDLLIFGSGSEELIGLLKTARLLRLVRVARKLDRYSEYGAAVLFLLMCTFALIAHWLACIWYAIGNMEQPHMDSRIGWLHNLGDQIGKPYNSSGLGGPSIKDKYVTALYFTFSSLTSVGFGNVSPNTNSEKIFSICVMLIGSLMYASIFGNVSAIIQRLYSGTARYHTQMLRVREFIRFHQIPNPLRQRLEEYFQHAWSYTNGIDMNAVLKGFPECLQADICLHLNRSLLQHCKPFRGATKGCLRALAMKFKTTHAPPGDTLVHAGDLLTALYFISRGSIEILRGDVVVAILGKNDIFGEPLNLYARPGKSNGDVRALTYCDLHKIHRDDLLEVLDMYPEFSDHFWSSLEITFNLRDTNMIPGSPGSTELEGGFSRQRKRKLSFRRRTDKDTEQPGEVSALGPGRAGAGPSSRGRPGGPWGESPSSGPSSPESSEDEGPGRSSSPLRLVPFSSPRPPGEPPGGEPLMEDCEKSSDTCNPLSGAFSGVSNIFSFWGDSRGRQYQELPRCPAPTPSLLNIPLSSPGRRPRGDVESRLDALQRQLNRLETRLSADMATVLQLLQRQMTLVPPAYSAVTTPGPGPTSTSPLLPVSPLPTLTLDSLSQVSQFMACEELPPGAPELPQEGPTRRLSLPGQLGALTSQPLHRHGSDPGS

| SMILES | hERG current change (%, negative = inhibition) at 10uM [%] |
| --- | --- |
| CCOC(=O)c1c(N)nn(C(=O)C(C)C)c1-c1ccc(OC)cc1 | 22.1 |
| CC(=O)c1ccc(OCC(C)Oc2ccc(C#N)cc2)cc1 (stereo not drawn) | -62.8 |
| CCOC(=O)N1CCN(C(=O)COC(=O)C2CCN(S(=O)(=O)c3c(Cl)cccc3Cl)CC2)CC1 | -38.1 |
| COc1cccc(C2c3[nH]c4ccccc4c3C[C@H]3C(=O)N(CCCCCO)CC(=O)N23)c1 (stereo partly drawn) | -64.9 |
| Cc1ccc(/C=C/C(=O)O)cc1S(=O)(=O)N(CCO)CCO | 8.09 |
| CS(=O)(=O)Nc1cccc(-c2cnc3ccccc3n2)c1 | -70.4 |
| O=C(c1cccc([N+](=O)[O-])c1)n1nc(-c2ccccc2)nc1NCc1ccccc1 | 9.75 |
| Cc1cccc(/C(N)=N/OC(=O)Cc2cccs2)c1 | -12.4 |
| CN1C(C(=O)NCc2ccco2)CC2Cn3c(nc4ccccc43)C21 (stereo not drawn) | 10.3 |
| CCOC(=O)c1cnc(SC)nc1Oc1cccc(NS(=O)(=O)c2ccc(C)cc2)c1 | -6.83 |
| O=C1CC2(CCN(C(=O)c3ccc(F)cc3)CC2)Oc2ccccc21 | -76 |
| COc1ccc(NS(=O)(=O)c2ccc(Oc3ncccn3)cc2)cc1 | 3.85 |
| O=C(c1ccccc1)c1cccc(NC(=O)c2ccc(Br)o2)c1 | -61.1 |
| COc1ccccc1S(=O)(=O)Cc1ccc(C(=O)N2CCN(c3ccccn3)CC2)o1 | -17.8 |
| CC1CCN(CCc2nc3cc(NC(=O)C(C)C)ccc3n2C)CC1 | -0.549 |
| C=C1C(=O)O[C@@H]2C[C@@H](C)[C@H]3C=CC(=O)[C@]3(O)C[C@@H]12 | 19.3 |
| F[B-](F)(F)F.OCCCCC[NH+]=c1cc(-c2ccccc2)oc2ccc(Cl)cc12 | -80.3 |
| Clc1ccc(-n2ncc3c(NCc4cccnc4)ncnc32)cc1Cl | 14.6 |
| Cc1ccc(S(=O)(=O)N(Cc2cccnc2)Cc2cc3ccccc3[nH]c2=O)cc1 | -19.5 |
| CCOc1ccc(OCC(O)CN2CCN(S(=O)(=O)c3cccc(C(F)(F)F)c3)CC2)cc1.O=C(O)C(=O)O (stereo not drawn) | 13.7 |
| Cc1ccccc1C(=O)N1CCN(c2ccc(NC(=O)c3cccs3)cc2)CC1 | 4.97 |

| SMILES | hERG current change (%, negative = inhibition) at 10uM [%] |
| --- | --- |
| O=C(Cn1ncn2c(cc3ccccc32)c1=O)NCCC1=CCCCC1 | 7.76 |
| O=C(C1CCN(S(=O)(=O)c2ccc(Cl)cc2)CC1)N1CCN(c2ccccn2)CC1 | -64.7 |
| COc1ccc(Cn2nnnc2C(c2cc3ccc(OC)cc3[nH]c2=O)N2CCCCCC2)cc1 (stereo not drawn) | -13.6 |
| O=C(N/C(=C/c1cccc([N+](=O)[O-])c1)C(=O)N1CCCC1)c1ccccc1 | -46 |
| CCS(=O)(=O)c1ncc(Cl)c(C(=O)Nc2ccc(S(=O)(=O)N(C)c3ccccc3)cc2)n1 | 15.5 |
| COc1ccc(C(=O)OCn2nnc3ccccc3c2=O)cc1[N+](=O)[O-] | 13.6 |
| Oc1ccc2ccccc2c1CN1CCN(C/C=C/c2ccccc2)CC1 | 14 |
| CCCOc1ccc(C(C(=O)OCCN(CC)CC)c2ccccc2)cc1.O=C(O)C(=O)O (stereo not drawn) | -43 |
| O=S(=O)(Nc1ccc(Cl)cc1)c1ccc2c(c1)CCO2 | -3.21 |
| CC(NC(=O)c1ccc(Cl)c(S(=O)(=O)N2CCCCCC2)c1)c1cccnc1 (stereo not drawn) | -52.3 |
| Cc1ccnc(NC(=O)C2CCN(S(=O)(=O)c3ccc(Cl)c(C(F)(F)F)c3)CC2)c1 | -14.2 |
| COc1nc(-c2ccc(Cl)cc2Cl)nc2ccccc12 | 6.59 |
| CN(C)c1ccc(CNc2ccc3c(c2)ncn3C(C)(C)C)cc1 | -27.2 |
| O=C1CSc2ccccc2N1Cc1ccc(F)cc1 | -38.4 |
| O=C(N/N=C/c1cccnc1)C1CC1(c1ccccc1)c1ccccc1 (stereo not drawn) | -55.6 |
| Cc1c(Cc2ccccc2)c(=O)oc2cc(OCC(=O)N3CCC(C(=O)O)CC3)ccc12 | 6.24 |
| Cc1ccc2nc(-c3ccc4c(c3)OCCO4)cc(C(=O)O)c2c1 | 4.86 |
| Brc1ccc(OCc2ccccc2)c(CNCC2CCCO2)c1.Cl (stereo not drawn) | -50 |
| CCN(CC)c1ccc(C(=O)N/N=C(\C)c2ccc(OC)c(OC)c2)cc1 | 3.53 |
| CN(C)CCCN(C(=O)CCc1ccccc1)c1nc2ccc(Br)cc2s1.Cl | -3.24 |
| O=C(NCCc1ccccc1)C1CCN(S(=O)(=O)N2CCCCC2)CC1 | 2.19 |

| SMILES | hERG current change (%, negative = inhibition) at 10uM [%] |
| --- | --- |
| COc1ccccc1N1CCN(/N=C/c2ccc(C(=O)O)cc2)CC1 | 16.3 |
| COc1ccc(N(C(C)C(=O)N/N=C/c2ccc(OC(C)C)cc2)S(C)(=O)=O)cc1 (stereo not drawn) | -52.4 |
| CCCCCn1c(CN2CCN(C)CC2)nc2c1c(=O)n(C)c(=O)n2C | -33.1 |
| O=C(CSc1nnnn1-c1cccc(F)c1)Nc1nc2ccccc2s1 | 8.36 |
| C(=C\c1ccccc1)/CSc1nnc(-c2ccncc2)n1Cc1ccco1 | -63.9 |
| Cc1cc(-c2ccco2)n2c(nc3ccccc32)c1C#N | -25.9 |
| COc1cc(CNCCN2CCOCC2)ccc1OCc1ccccc1Cl.Cl | -45.7 |
| CCCCc1nc(N2CCN(C(=O)c3ccco3)CC2)c(C#N)c2c1CCCC2 | -5.71 |
| CC(=O)c1cccc(NS(=O)(=O)c2ccc3c(c2)oc(=O)n3C)c1 | -6.14 |
| Cn1c(SCC(=O)NCc2ccc3c(c2)OCO3)nc2c(c1=O)SCC2 | -21 |
| CCC1CCc2sc(C(=O)NCC(c3ccc(OC)cc3)N3CCCC3)cc2C1 (stereo not drawn) | -71 |
| COc1ccc(C(=O)NCC(=O)N/N=C/C(C)=C/c2ccccc2)cc1OC | -1.63 |
| CN1CCN(CCCNC(=O)Cn2nc(-c3ccccc3)ccc2=O)CC1 | 14.1 |
| CC1CCCN(C(=O)CSc2nnc3ccccn23)C1 (stereo not drawn) | 4.63 |
| COc1ccc(N2CN=C3SCC(=O)N3C2)cc1 | 11.5 |
| CCn1c(C)nc2c(=O)oc3ccccc3c21 | -9.57 |
| CN(C)c1nc(-c2cccnc2)nc(-c2ccccc2)c1C#N | 10.3 |
| Cc1cccc(NC(=O)CN2CCN(C(=O)C3CCC3)CC2)c1C | -31.4 |
| O=C(NNC(=S)NC(=O)c1ccccc1[N+](=O)[O-])c1ccccc1Cl | 6.38 |
| O=C(NCc1ccco1)c1c2c(nc3ccccc13)CCC2 | -24.8 |
| COc1cccc(C2CCCCN2Cc2nc(-c3ccc(C)o3)oc2C)c1 (stereo not drawn) | -12.5 |

| SMILES | hERG current change (%, negative = inhibition) at 10uM [%] |
| --- | --- |
| Cc1c(NS(=O)(=O)c2ccc(Br)cc2)c(=O)n(-c2ccccc2)n1C | -6.03 |
| O=[N+]([O-])c1ccc(/C=N/NC2=NS(=O)(=O)c3ccccc32)cc1 | -7.49 |
| CC(C)CCNC(=O)c1ccc2c(SCC(=O)O)c3c(nc2c1)CCCC3 | -2.6 |
| CC(C)c1[nH]nc2c1C1(CCN(Cc3ccccc3)CC1)C(C#N)=C(N)O2 | -25.5 |
| CCC1=C(OC(=O)N(CC)CC)N2C(=O)OC(=NCC(=O)OC)[C@]2(C)[C@H]2C1=CC[C@H]1C(=O)NC(=O)[C@H]12 | -15.5 |
| CC(C)CNC(=O)/C(C#N)=C1\N=C(NC(=O)c2ccco2)c2ccccc21 | -60.4 |
| O=C(NCc1ccccc1)C(c1ccco1)N(C(=O)c1cnccn1)c1ccc(F)cc1 (stereo not drawn) | 10.5 |
| Cc1c(Cl)c([N+](=O)[O-])nn1Cc1ccc(C(=O)N/N=C\c2cccc(Br)c2)o1 | -38.7 |
| OC(CN1CCN(c2ncc(C(F)(F)F)cc2Cl)CC1)c1ccccc1 (stereo not drawn) | -58 |
| COc1ccc(CNC(=O)COC(=O)CC(NC(N)=O)c2ccc(Cl)cc2)cc1OC (stereo not drawn) | 1.27 |
| COc1ccc(C(=O)/C=C/Nc2ccc([N+](=O)[O-])cc2C)c(OC)c1 | 3.07 |
| Cc1cccc(NC(=O)c2ccc(S(=O)(=O)N3CCCCCC3)cc2)n1 | -4.07 |
| CCCCC(=O)NC(=S)Nc1c(C)cc(Br)cc1C | 2.71 |
| O=S(=O)(c1ccc(Br)cc1)c1nc(-c2ccccc2)oc1N1CCOCC1 | -30.7 |
| O=C(CN(Cc1ccc(F)cc1)C(=O)c1csnn1)NCc1ccccc1 | -31.6 |
| COCCNC(=O)C1CCN(S(=O)(=O)c2c(C)noc2/C=C/c2cccs2)CC1 | -34.7 |
| Cc1ccc(NC(=O)CSCC(=O)NC2(C)CCS(=O)(=O)C2)cc1 (stereo not drawn) | 5.44 |
| CCN1CCN(C(=O)c2ccc(Cl)c(S(=O)(=O)N3CCOCC3)c2)CC1 | -0.549 |
| COc1ccc(N2C(=O)c3ccccc3NC23CCC(C)CC3)cc1 (stereo not drawn) | 4.35 |
| CC(CC(=O)N(CCC1=CCCCC1)c1c(N)n(Cc2ccccc2)c(=O)[nH]c1=O)c1ccccc1 (stereo not drawn) | 17.1 |
| O=C(NCc1ccco1)c1ccc(COCC(F)(F)C(F)F)cc1 | -13.6 |
